Results: PubChem BioAssay (NCATS)
Inconclusive results are not listed. Active and inactive are the calls of the source. Calls follow the shape of the dose curve; as a rule, active = well fitted cell-killing curve with a large enough effect; inconclusive = small, poorly fitted or top-dose-only effect, or effect the other way; inactive = no such curve, though single readings can be large or run the other way.

Key:
[1] = Quantitative High-Throughput drug screen in 47 multiple myeloma cell lines against the NCATS MIPE library collection: KMS28PE_JCRB cell viability assay (AID 1918983); also: nearly all actives have a fitted effect of over 35% in size
How it was run: (§1)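 Readout: median RLU from CellTiter-Glo after 5 min at room temperature. Preceding step was 48 h drug treatment of 500 cells/well at 37 °C, 5% CO2, with DMSO-only and media-only control wells.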

[2] = Quantitative High-Throughput drug screen in 47 multiple myeloma cell lines against the NCATS MIPE library collection: KMS34_JCRB cell viability assay (AID 1918985); also: nearly all actives have a fitted effect of over 40% in size
How it was run: as §1

[3] = Quantitative High-Throughput drug screen in 47 multiple myeloma cell lines against the NCATS MIPE library collection: OCIMY7_PLB cell viability assay (AID 1918987); conditions: OCI-MY7 myeloma viability, CellTiter-Glo ATP, 48 h; viability (% of DMSO): at 45.8 µM (top of the series); also: nearly all actives have a fitted effect of over 65% in size
How it was run: as §1

[4] = Quantitative High-Throughput drug screen in 47 multiple myeloma cell lines against the NCATS MIPE library collection: OCIMY5_PLB cell viability assay (AID 1918988); also: nearly all actives have a fitted effect of over 65% in size
How it was run: as §1

[5] = Quantitative High-Throughput drug screen in 47 multiple myeloma cell lines against the NCATS MIPE library collection: OPM1_PLB cell viability assay (AID 1918989); also: nearly all actives have a fitted effect of over 40% in size
How it was run: as §1

[6] = Quantitative High-Throughput drug screen in 47 multiple myeloma cell lines against the NCATS MIPE library collection: SKMM1_PLB cell viability assay (AID 1919863); conditions: SKMM1 myeloma viability, CellTiter-Glo ATP, 48 h; viability: hits give low values; also: nearly all actives have a fitted effect of over 35% in size
How it was run: as §1

[7] = Quantitative High-Throughput drug screen in 47 multiple myeloma cell lines against the NCATS MIPE library collection: U266_ATCC cell viability assay (AID 1919864); also: nearly all actives have a fitted effect of over 35% in size;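 as to viability (% of DMSO control): 0% = media-only wells without cells and 100% = DMSO-only wells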
How it was run: as §1

[8] = Quantitative High-Throughput drug screen in 47 multiple myeloma cell lines against the NCATS MIPE library collection: XG6_PLB cell viability assay (AID 1919865); also: nearly all actives have a fitted effect of over 40% in size
How it was run: as §1

[9] = Quantitative High-Throughput drug screen in 47 multiple myeloma cell lines against the NCATS MIPE library collection: XG1_PLB cell viability assay (AID 1919866); also: nearly all actives have a fitted effect of over 35% in size
How it was run: as §1

[10] = Quantitative High-Throughput drug screen in 47 multiple myeloma cell lines against the NCATS MIPE library collection: VP6_DJ cell viability assay (AID 1919867); also: nearly all actives have a fitted effect of over 40% in size;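 as to viability (% of DMSO): 100% = DMSO-only wells and 0% = wells with media alone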
How it was run: as §1

[11] = Quantitative High-Throughput drug screen in 47 multiple myeloma cell lines against the NCATS MIPE library collection: UTMC2_PLB cell viability assay (AID 1919868); conditions: CellTiter-Glo ATP luminescence, 48 h; viability (% of DMSO control): at 45.8 µM (top of the series); also: nearly all actives have a fitted effect of over 55% in size
How it was run: as §1

[12] = Quantitative High-Throughput drug screen in 47 multiple myeloma cell lines against the NCATS MIPE library collection: PE2_PLB cell viability assay (AID 1919869); also: nearly all actives have a fitted effect of over 35% in size
How it was run: as §1

[13] = Quantitative High-Throughput drug screen in 47 multiple myeloma cell lines against the NCATS MIPE library collection: PCM6_Riken cell viability assay (AID 1919870); also: nearly all actives have a fitted effect of over 30% in size
How it was run: as §1

[14] = Quantitative High-Throughput drug screen in 47 multiple myeloma cell lines against the NCATS MIPE library collection: OPM2_DSMZ cell viability assay (AID 1919872); also: nearly all actives have a fitted effect of over 30% in size
How it was run: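 qHTS of the MIPE 4.0 collection: 500 myeloma cells/well, 48 h drug exposure at 37C in 5% CO2, then CellTiter-Glo for 5 min at room temperature before luminescence reading.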

[15] = Quantitative High-Throughput drug screen in 47 multiple myeloma cell lines against the NCATS MIPE library collection: RPMI8226_ATCC cell viability assay (AID 1919871); also: nearly all actives have a fitted effect of over 30% in size
How it was run: as §1

[16] = Quantitative High-Throughput drug screen in 47 multiple myeloma cell lines against the NCATS MIPE library collection: L363_DSMZ cell viability assay (AID 1918984); also: nearly all actives have a fitted effect of over 40% in size
How it was run: as §1

[17] = Quantitative High-Throughput drug screen in 47 multiple myeloma cell lines against the NCATS MIPE library collection: KMS11_JCRBsus cell viability assay (AID 1919873); also: nearly all actives have a fitted effect of over 50% in size
How it was run: as §1

[18] = Quantitative High-Throughput drug screen in 47 multiple myeloma cell lines against the NCATS MIPE library collection: KMS28BM_JCRB cell viability assay (AID 1919874); also: nearly all actives have a fitted effect of over 35% in size
How it was run: as §1
Potency is read from the fitted curve at half-maximal effect.

CCOC(=O)C1=C(C)NC(=S)NC1c1cccc(O)c1 (stereo not drawn)
inactive: Potency [7]
active: Potency [1] 83.3 nM | Potency [2] 83.3 nM | Potency [3] 105 nM | Potency [4] 23.5 nM | Potency [5] 29.6 nM | Potency [6] 52.6 nM | Potency [8] 29.6 nM | Potency [9] 66.2 nM | Potency [10] 29.6 nM | Potency [11] 37.2 nM | Potency [12] 14.8 nM | Potency [13] 37.2 nM | Potency [14] 105 nM

c1ccc2c(Oc3nc(Nc4ccc(N5CCOCC5)cc4)c4ncn(C5CCCCC5)c4n3)cccc2c1
inactive: Potency [1] | Potency [5] | Potency [12] | Potency [13] | Potency [15] | Potency [14]
active: Potency [3] 14800 nM | Potency [4] 18700 nM | Potency [9] 18700 nM | Potency [10] 14800 nM

C=Cc1c(C)c2cc3nc(cc4[nH]c(cc5nc(cc1[nH]2)C(C)=C5CCC(=O)O)c(CCC(=O)OC)c4C)[C@@]1(C)C3=CC=C(C(=O)OC)[C@H]1C(=O)OC
active: Potency [16] 526 nM | Potency [2] 743 nM | Potency [3] 662 nM | Potency [4] 41.8 nM | Potency [5] 372 nM | Potency [6] 743 nM | Potency [7] 296 nM | Potency [8] 33.2 nM | Potency [9] 93.5 nM | Potency [10] 118 nM | Potency [11] 105 nM | Potency [12] 209 nM | Potency [13] 83.3 nM | Potency [14] 1050 nM | Potency [17] 9350 nM | Potency [18] 418 nM

Nc1nc(=O)n([C@H]2CSC(CO)O2)cc1F (stereo partly drawn)
inactive: Potency [1] | Potency [16] | Potency [5] | viability [6] 114% | Potency [8] | Potency [9] | Potency [10] | Potency [12] | Potency [15] | Potency [14]

CCCCC(=O)O[C@]1(C(=O)CO)[C@@H](C)C[C@H]2[C@@H]3CCC4=CC(=O)C=C[C@]4(C)[C@@]3(F)[C@@H](O)C[C@@]21C
inactive: Potency [1] | viability [6] 122% | Potency [7] | Potency [8] | Potency [9] | Potency [12] | Potency [14] | Potency [18]
active: Potency [2] 37.2 nM | Potency [4] 9.3 nM | Potency [5] 37.2 nM | Potency [10] 14800 nM | Potency [15] 11.8 nM

CNC(=O)Nc1ccc(-c2nc(N3CC4CCC(C3)O4)c3cnn(C4CCC5(CC4)OCCO5)c3n2)cc1
active: Potency [1] 3.7 nM | Potency [2] 18.7 nM | Potency [3] 3720 nM | Potency [4] 833 nM | Potency [5] 11.8 nM | Potency [6] 16.6 nM | Potency [7] 14.8 nM | Potency [13] 66.2 nM | Potency [14] 20.9 nM | Potency [18] 7.4 nM
